FUS yeast rescue: suppressors of FUS proteinopathy in yeast; AID 1347120; Potency, µM (doses to about 76.6 µM), most hits filed as activators; 390,000 compounds, 0.24% hits; S. cerevisiae FUS-expressing, growth rescue, OD600, 24 h; also: nearly all actives have a fitted effect of over 55% in size
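FUS-expressing yeast, raffinose-pregrown, induced in 2% galactose minimal medium at OD 0.005; compounds in a dilution series, 24hr at 30C. Growth restoration read as absorbance at 600 nm. CP55940 positive control, DMSO negative.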
TDP43 rescue: inhibitors of TDP-43 toxicity in yeast; AID 652104; 410,000 compounds, 1.8% hits; TDP-43 expressing yeast growth rescue, BacTiter-Glo, 24 h; Potency, µM (doses to about 46.1 µM), usual class: activators; also: nearly all actives have a fitted effect of over 50% in size
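Cell-based yeast growth screen: TDP-43 expression induced in galactose, inoculum OD600=0.02 after raffinose pregrowth to mid-log. Read-out BacTiter-Glo luminescence at 24 hr, 30 deg C; inhibition of toxicity seen as signal increase.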
Mito fusion yeast: mitochondrial division inhibition or fusion activation; 320,000 compounds, 0.23% hits; AID 485298; S. cerevisiae fusion-defective mutant growth rescue, CellTiterGlo 48 h; Potency, µM (doses to about 46.1 µM), most hits filed as activators; also: nearly all actives have a fitted effect of over 45% in size
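Read-out: ATP-based luminescence (CellTiterGlo, 10 min ambient) reporting growth of fusion-defective ts yeast after 48 hours at 37C on glycerol/ethanol YPEG medium in the presence of compound.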
aSyn rescue: alpha-synuclein toxicity inhibition in yeast; Yeast expressing alpha-synuclein, growth rescue, BacTiter-Glo, 24 h; Potency, µM (series often up to 46.1 µM), actives largely listed as activators; 370,000 compounds, 0.14% hits; AID 652106; also: nearly all actives have a fitted effect of over 65% in size
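Rescue of yeast growth: cells expressing toxic alpha-synuclein, induced in galactose at OD600 0.02, incubated with compound 24 h at 30 C. ATP luminescence quantified growth; inhibitors of toxicity appear as activators.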
Abeta rescue: compounds reversing amyloid beta toxicity in yeast; yeast expressing A-beta42, growth rescue, OD600, 48 h; response scale: 0% DMSO, 100% iron-clioquinol control; Potency, µM (highest dose often 46.1 µM), hits mostly activators; 410,000 compounds, 0.063% hits; AID 1347071; also: nearly all actives have a fitted effect of over 55% in size
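Growth rescue measured by 600 nm absorbance after 48 h yeast culture at 30 C with compound. Values normalized between DMSO and an equimolar ferric chloride plus clioquinol control.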
Numbers stand for hits; 0 = inactive; ? = inconclusive; - = no result given; [ ] = another dose, or the depositor's remark. This is a sample that favours compounds with a hit; in the whole collection about 2.2% have one here. Calls follow the shape of the dose curve; as a rule, active = well fitted curve in the direction sought with a large enough effect; inconclusive = small, poorly fitted or top-dose-only effect, or another doubt; inactive = no such curve, though single readings can be large; an effect the other way counts as inactive or inconclusive.

SMILES | FUS yeast rescue | TDP43 rescue | Mito fusion yeast | aSyn rescue | Abeta rescue
COc1ccc(C2(c3ccc(OC)cc3)NC(=O)N(CC(=O)NC3(C#N)CCCCC3)C2=O)cc1 | 14µM | 0 | 0 | 0[1.84 µM] | 0
CSc1ccc(C2c3c(-c4ccccc4O)n[nH]c3C(=O)N2Cc2ccncc2)cc1 (stereo not given) | 0 | 0 | - | - | 0
COCCn1c(=NC(=O)CSC(C)=O)sc2cc(F)ccc21 | 0 | 0 | 0 | 0 | ?
O=C(CSc1c2c(nc3ccc(Cl)cc13)CCCC2)N1CCN(c2ccc(Cl)cc2)CC1 | ? | 18µM | - | - | 0
COc1ccc(C(=O)NCCn2cc(SC(C)c3ccccc3)c3ccccc32)cc1OC (stereo not given) | ? | 0 | - | - | 0
CCc1ccc(NC(=S)N(CCCN2CCOCC2)Cc2ccccn2)cc1 | 0 | 0 | 0 | 0 | 0
CCc1ccc(NC(=S)N(Cc2ccccc2)Cc2ccccn2)cc1 | 0 | ? | 0 | 0 | 13µM
COc1cc2c(cc1OC)C1O[C@](c3ccsc3)(C2)OC2=C1C(=O)CC(C)(C)C2 | - | - | 0[9.22 µM] | - | -
O=C(O)c1ccc(/C=C2\COc3ccccc3C2=O)cc1 | 0 | 11.2µM | 0 | ? | 0
O=C(NCCc1csc(-c2cccnc2)n1)c1cccc(C(F)(F)F)c1 | 0 | ? | - | 0 | 0
COc1ccccc1C(=O)N1CCN(C(=O)c2oc3c(C)c(C)ccc3c2C)CC1 | 0 | 32µM | - | 0 | 0
CCOc1ccc(CNC(=O)CSc2c3c(nc4ccc(Cl)cc24)CCCC3)cc1 | 0 | 0 | - | - | 0
CC(C)OC(=O)NCCOC(=O)Nc1ccc(Cl)c(Cl)c1 | 0 | 11µM | 0 | 0 | 0
COc1ccc(Nc2c(-c3ccc(F)cc3)nc3nc(C)cc(C)n23)cc1 | 0 | 0 | - | 0 | 0
CCc1ccccc1N1CC(c2nc3ccccc3n2CCOc2ccc(Cl)c(C)c2)CC1=O (stereo not given) | 25.1µM | 0 | - | - | 0
Cc1cc(C)c2nc(N3C(=O)C(O)=C(C(=O)c4ccco4)C3c3cccc(O)c3)sc2c1 (stereo not given) | ? | 0 | 0 | 0 | 0
O=C(Nc1nc2c(Cl)ccc(Cl)c2s1)c1ccco1 | 0 | ? | 0 | 0 | 0
CCOc1ccc(C2C(=O)N(C3CCCCCC3)CC(=O)N2Cc2ccc(F)cc2)cc1OC (stereo not given) | 0 | 0 | - | - | 0
COc1ccccc1-n1c(SCC(=O)NCC2CCCO2)nc2c([nH]c3ccccc32)c1=O (stereo not given) | 0 | 0 | 0 | 0 | 0
CCCN(CCC)C(=O)c1ccc2c(c1)OCO2 | 0 | 0 | 0 | 0 | 0
COc1ccc(NC(=O)CCS(=O)(=O)c2ccccc2Cl)cc1S(=O)(=O)Nc1ccc(Cl)cc1 | 31.6µM | 0 | 0 | 0 | 0
CN(C(=O)c1nc(-c2cccc(F)c2)n2c1CCCCC2)c1ccccc1F | 0 | 0 | - | - | 0
O=C(Nc1c(-c2ccc(F)cc2)nc2ncccn12)c1ccc(F)cc1 | 0 | - | - | - | -
CCc1cccc(N=c2c([N+](=O)[O-])nn(-c3ccc(Cl)cc3)n2O)c1 | 0 | 7.9µM | 18µM | 0 | 0
CC(=O)NC(C)(c1ccccc1)c1nc(-c2ccc(F)c(Cl)c2)cs1 (stereo not given) | 0 | 11µM | - | 0 | 0
SMILES | FUS yeast rescue | TDP43 rescue | Mito fusion yeast | aSyn rescue | Abeta rescue
CCC(=O)OCn1nnc2ccccc2c1=O | 0 | 0 | 0 | 0 | 0
C=CCc1c(C)nc2nc(SCC(=O)Nc3cccc(Cl)c3)nn2c1C | 0 | 32µM | - | - | 0
COc1ccc(C(C)(NC(C)=O)c2nc(-c3cccnc3)cs2)cc1 (stereo not given) | 0 | ? | - | 0 | 0
N#Cc1nc(COc2cccc(Cl)c2)oc1NCc1ccco1 | 0 | ? | ? | 0 | 0
CC(=O)Nc1ccc(C2=CC(=O)C[C@H](c3ccc(Cl)cc3)C2)cc1 | ? | 35µM | ? | 0 | 0
CCC(C)S(=O)(=O)c1oc(-c2cccs2)nc1S(=O)(=O)c1ccccc1 (stereo not given) | 0 | 11µM | - | - | 0
CN(CC(=O)Nc1ccccc1Br)C(=O)c1sccc1-c1ccccc1 | 0 | ? | 0 | 0 | 0
CC(C)(C)c1ccc2c(c1)OC(C(=O)N/N=C\c1ccccn1)CO2 (stereo not given) | - | ? | 16µM | 14µM | ?
O=c1c2cn[nH]c2nc(SCc2cccc(Br)c2)n1-c1ccc(Cl)cc1 | 35.5µM | 0 | - | - | 0
CCOC(=O)CCS(=O)(=O)c1nc(-c2ccccc2)cc(C(F)(F)F)n1 | - | 16µM | 0 | 0 | 0
COc1cc(OC)cc(C(=O)N2CCN(C(=O)COc3ccccc3)CC2)c1 | 0 | 0 | - | 0 | 0
CCCC(=O)Nc1ccc(-c2nc3ncccc3o2)cc1 | 0 | 0 | 0 | 0 | 0
Cc1cc2nc(-c3ccco3)c(Cc3cccc(Cl)c3)n2c(C)c1Br | 0 | 12.6µM | - | 0 | 0
O=C(Nc1nnc([C@@H]2C[C@H](O)[C@@H](CO)O2)s1)Nc1ccccc1Oc1ccccc1 | 0 | 0 | - | 0 | 0
CC(C)Cn1c(/C=C/c2ccc(F)cc2)nc2ccccc21 | 0 | 14µM | - | 0 | 0
COc1ccc(S(=O)(=O)NCC(c2ccco2)S(=O)(=O)c2cccs2)cc1C (stereo not given) | 0 | ? | - | - | 0
CC(C)CN1C[C@@H]2CSCCS(=O)(=O)N2C1=O | 0 | - | - | - | -
Cc1cc(C(=O)N2CCc3c([nH]c4ccccc34)C2c2cccc(Cl)c2)nn1C (stereo not given) | 0 | 0 | 5µM | 0 | 0
COC(=O)N[C@@H]1C[C@H]2[C@@H]3CC[C@H]4C[C@@H](OC)CC[C@]4(C)[C@H]3CC[C@]12C | 0 | 0 | 0 | 0 | 0
O=C(N/N=C/c1cc(Br)ccc1OC(=O)c1ccc(Br)cc1)c1ccncc1 | 0 | 0 | 0 | 0 | 0
COCCCN1C(=O)c2[nH]nc(-c3cc(C)cc(C)c3O)c2C1c1ccc(O)c(OC)c1 (stereo not given) | 40µM | 0 | 0 | 0 | 0
Cc1c(C)n(CCC#N)c2ccc(Cl)cc12 | - | 12.6µM | 0 | 0 | 0
Cc1cnc(C=O)c2cccc([N+](=O)[O-])c12 | 0 | 20µM | - | 0 | 0
O=C(NC1CC(=O)N(c2ccc(F)cc2)C1)C(c1ccccc1)c1ccccc1 (stereo not given) | 0 | 0 | - | - | 0
Cc1ccccc1Nc1c(-c2ccc(O)cc2)nc2c(C)cccn12 | 0 | 0 | - | - | 0
COc1ccc(C2=NN3C(C2)c2ccccc2OC3c2cccs2)cc1 (stereo not given) | 0 | ? | 0 | 0 | 0
CCOc1ccc(N2CC(c3nc4ccccc4n3CCCOc3ccccc3)CC2=O)cc1 (stereo not given) | ? | ? | - | - | 0
Cc1cccc(C)c1NC(=O)c1ccc2nc(CCc3ccccc3)oc2c1 | 0 | 13µM | - | - | 0

Compound activity as filed in PubChem.
